# c-Myc SMM – binders of human c-Myc, primary screen, biochemical, small molecule microarray, anti-His fluorescence; Myc proto-oncogene protein (Homo sapiens), P01106; His-c-Myc binding; calls only; 17,000 tested, 1.5% active; AID 624141, 2012;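 active = spot fluorescence over background with P-value below 7% in all four replicate spots, showing protein binding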
# p53 mut binder – binders of human mutant p53, primary screen, biochemical, small molecule microarray, anti-GST fluorescence. small molecule microarray binding. calls only. mutant tumor protein p53 (GST-tagged), Homo sapiens. 17,000 tested, 0.4% active. AID 624136, 2012;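 active = compounds whose four printed spots each glow above background more than chance allows, each with a p-value under 7%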
# STAT3 SMM – STAT3 binders, primary screen, biochemical, small molecule microarray, single point, set 2; Signal transducer and activator of transcription 3 (Homo sapiens), P40763; His-STAT3 binding, anti-His fluorescence; calls only; 17,000 tested, 0.2% active; AID 624138, 2012;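 active = compounds whose four printed spots each show fluorescence over background unusually high for their array block, chance value under 7%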
# NFkB SMM – binders of NF-kB p50 subunit, primary screen, biochemical, small molecule microarray, anti-His fluorescence; anti-His fluorescence binding; calls only; 17,000 tested, 1.3% active;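 active = spot fluorescence over background significantly raised, with a chance value under 7% in all four replicate spots of the compound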;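 also: probe protein is his-tagged human p50 processed subunit at 1 µg/ml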
# Target sequence (P19838 1-433 limits assumed): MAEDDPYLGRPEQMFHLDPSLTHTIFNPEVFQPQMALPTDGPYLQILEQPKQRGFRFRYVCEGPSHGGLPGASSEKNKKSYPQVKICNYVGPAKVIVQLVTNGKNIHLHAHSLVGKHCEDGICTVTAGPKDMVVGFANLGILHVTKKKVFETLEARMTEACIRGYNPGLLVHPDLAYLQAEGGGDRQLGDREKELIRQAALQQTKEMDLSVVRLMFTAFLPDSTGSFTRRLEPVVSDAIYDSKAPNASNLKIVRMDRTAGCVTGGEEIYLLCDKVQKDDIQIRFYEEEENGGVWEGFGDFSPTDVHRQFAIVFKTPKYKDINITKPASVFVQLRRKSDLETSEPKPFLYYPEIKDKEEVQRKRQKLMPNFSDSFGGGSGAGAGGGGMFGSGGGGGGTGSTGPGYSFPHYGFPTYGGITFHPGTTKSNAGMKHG
# Calls only; n = inactive; + = active, no number. Sampled rows, rich in hits. Any-hit rate of the full collection: about 2.1%.
SMILES,c-Myc SMM,p53 mut binder,STAT3 SMM,NFkB SMM
O=C(CSc1nnc(-c2ccco2)o1)c1ccc2c(c1)OCCO2,n,n,n,n
O=C(NCCCN1CCOCC1)c1ccc2nc(-c3ccccc3)c(-c3ccccc3)nc2c1,n,n,n,n
Cc1noc(C)c1S(=O)(=O)Nc1ccc2c(c1)C(=O)N([C@H](C)CO)C[C@H](C)[C@@H](CN(C)C(=O)Nc1cccc3ccccc13)OCCCC[C@H](C)O2,+,n,n,+
C[C@@H]1CCCCO[C@H](CN(C)C(=O)Nc2ccccc2)[C@H](C)CN([C@@H](C)CO)C(=O)c2cc(NC(=O)Nc3ccccc3)ccc2O1,n,n,n,n
CCOc1ccc(Nc2ncnc3c2ncn3-c2ccc(OCC)cc2)cc1,n,n,n,n
CC1=CCC(C(C)(C)O[C@@H]2O[C@H](CO[C@@H]3O[C@H](COC(=O)c4cc(O)c(O)c(O)c4)[C@@H](O)[C@H](O)[C@H]3O)[C@@H](O)[C@H](O)[C@H]2O)CC1 (some centres undefined),n,n,n,n
C[C@H](CO)N1C[C@H](C)[C@H](CN(C)S(=O)(=O)c2cccs2)OCCCC[C@H](C)Oc2ccc(NC(=O)c3ccncc3)cc2C1=O,n,n,n,+
C[C@H](CO)N1C[C@H](C)[C@@H](CN(C)S(C)(=O)=O)OCCCC[C@H](C)Oc2ccc(NC(=O)c3ccncc3)cc2C1=O,n,n,n,n
O=C(Nc1ccccc1)N[C@@H](Cc1ccccc1)Cn1cc(CN2C(=O)COC[C@H]2c2ccccc2)nn1,n,n,n,n
C[C@H](CO)N1C[C@H](C)[C@H](CN(C)C(=O)Nc2cccc3ccccc23)Oc2ccc(NC(=O)Nc3cccc4ccccc34)cc2CC1=O,n,n,n,n
COC(=O)C(CC#Cc1ccc2c(c1)[C@]1(C(=O)N2)[C@H](c2ccc(OCCO)cc2)N2[C@H](c3ccccc3)[C@H](c3ccccc3)OC(=O)[C@H]2[C@@H]1C(=O)N1CCCCCCC1)C(=O)OC,n,+,n,n
CNC[C@H]1Oc2ccc(NC(=O)C3CC3)cc2C(=O)N([C@@H](C)CO)C[C@@H]1C,n,n,n,n
CC(C)NC(=O)N(C)C[C@H]1OCCCC[C@H](C)Oc2ccc(NC(=O)c3ccncc3)cc2C(=O)N([C@H](C)CO)C[C@@H]1C,n,n,n,+
C[C@H](CO)N1C[C@H](C)[C@@H](CN(C)Cc2ccc(Cl)c(Cl)c2)Oc2c(NC(=O)C3CCOCC3)cccc2C1=O,n,n,n,n
CC(C)NC(=O)Nc1cccc2c1O[C@@H](CN(C)Cc1ccc(C(F)(F)F)cc1)[C@H](C)CN([C@@H](C)CO)C2=O,+,n,n,+
CCOc1ccccc1NC(=O)c1ccccc1N(C)S(=O)(=O)c1ccc(C)cc1,n,n,n,n
Cc1ccc(-c2nnc(SCC(=O)c3cccc([N+](=O)[O-])c3)n2C)cc1,n,+,n,n
Cc1ccc(Cn2nc(C)c(NC(=O)c3nc4ncccn4n3)c2C)cc1,n,n,n,n
CC(C)NC(=O)N(C)C[C@@H]1OCCCC[C@@H](C)Oc2ccc(NC(=O)c3ccncc3)cc2C(=O)N([C@H](C)CO)C[C@@H]1C,n,n,n,n
CN(CC(N)=O)S(=O)(=O)c1ccc(F)cc1,n,n,n,n
O=C(O)Cn1nnnc1-c1ccc(F)cc1,+,n,n,+
O=C(O)CCC(=O)Nc1ccc(Br)c2cccnc12,+,n,n,n
Cc1cccc(NC(=O)c2ccc(OC(C)C(=O)Nc3ccc(Br)cc3)cc2)c1C (centres undefined),n,n,n,n
C[C@H](CO)N1C[C@H](C)[C@@H](CN(C)C(=O)CCC(F)(F)F)OCCCC[C@H](C)Oc2ccc(NS(C)(=O)=O)cc2C1=O,+,n,n,+
COc1ccccc1CC(CC(=O)O)C(=O)O (centres undefined),+,n,n,+
SMILES,c-Myc SMM,p53 mut binder,STAT3 SMM,NFkB SMM
O=C1O[C@H](c2ccccc2)[C@H](c2ccccc2)N2[C@H]1[C@@H](C(=O)N1CCN(c3ncccn3)CC1)[C@]1(C(=O)Nc3ccc(C#CC4=CCCCC4)cc31)[C@H]2c1ccccc1OCCO,n,n,n,n
C[C@@H]1CN([C@H](C)CO)C(=O)c2cc(NC(=O)c3ccncc3)ccc2O[C@@H](C)CCCCO[C@H]1CN(C)C,+,n,n,n
Cc1nc2ccc(NC(=S)NCCCO)cc2nc1C,+,n,n,n
CC(C)NC(=O)Nc1ccc2c(c1)C(=O)N([C@H](C)CO)C[C@H](C)[C@H](CN(C)S(=O)(=O)c1ccccc1)OCCCC[C@@H](C)O2,n,n,n,n
NC(=O)c1ccccc1NC(=O)COc1cccc2ccccc12,n,n,n,n
C[C@@H]1CCCCO[C@H](CN(C)C(=O)Cc2ccccc2)[C@H](C)CN([C@@H](C)CO)C(=O)c2cc(NC(=O)Nc3ccc(F)cc3)ccc2O1,n,n,+,n
C[C@@H]1CCCCO[C@@H](CN(C)C(=O)CCC(F)(F)F)[C@H](C)CN([C@@H](C)CO)C(=O)c2cc(NC(=O)CCC(F)(F)F)ccc2O1,+,n,n,+
CCOC(=O)C1CCCN(S(=O)(=O)c2ccc(Cl)c(Cl)c2OC)C1 (centres undefined),n,n,n,n
C[C@@H]1CN([C@@H](C)CO)C(=O)c2cc(NC(=O)C3CCCCC3)ccc2O[C@@H](C)CCCCO[C@@H]1CN(C)C(=O)C1CCCCC1,+,n,n,+
C[C@@H]1CCCCO[C@H](CN(C)C(=O)CCC(F)(F)F)[C@H](C)CN([C@@H](C)CO)C(=O)c2cc(NC(=O)CCC(F)(F)F)ccc2O1,n,n,n,+
C[C@@H]1O[C@@H](O[C@H]2[C@H](O[C@H]3CC[C@@]4(C)C(CC[C@]5(C)C4CC=C4C6CC(C)(C)CC[C@]6(C(=O)O[C@@H]6O[C@H](CO[C@@H]7O[C@H](CO)[C@@H](O[C@@H]8O[C@@H](C)[C@H](O)[C@@H](O)[C@H]8O)[C@H](O)[C@H]7O)[C@@H](O)[C@H](O)[C@H]6O)CC[C@]45C)C3(C)C)OC[C@H](O)[C@@H]2O)[C@H](O)[C@H](O)[C@H]1O (some centres undefined),n,n,n,n
Cc1noc(C)c1S(=O)(=O)Nc1ccc2c(c1)C(=O)N([C@H](C)CO)C[C@H](C)[C@@H](CN(C)C(=O)NC(C)C)OCCCC[C@H](C)O2,n,n,n,+
